# Screening data from PubChem.
# EPAC2 agonist = agonists of human EPAC2 (RAPGEF4); Q8WZA2; EPAC2 activation, biochemical qHTS; response scale: 100% = 6.5 mM cAMP response; Potency, µM (doses to about 154 µM), hits mostly activators; actives 0.079% (n = 360,000); note: nearly all actives have a fitted effect of over 50% in size
# Target sequence (Q8WZA2 whole entry, looked up): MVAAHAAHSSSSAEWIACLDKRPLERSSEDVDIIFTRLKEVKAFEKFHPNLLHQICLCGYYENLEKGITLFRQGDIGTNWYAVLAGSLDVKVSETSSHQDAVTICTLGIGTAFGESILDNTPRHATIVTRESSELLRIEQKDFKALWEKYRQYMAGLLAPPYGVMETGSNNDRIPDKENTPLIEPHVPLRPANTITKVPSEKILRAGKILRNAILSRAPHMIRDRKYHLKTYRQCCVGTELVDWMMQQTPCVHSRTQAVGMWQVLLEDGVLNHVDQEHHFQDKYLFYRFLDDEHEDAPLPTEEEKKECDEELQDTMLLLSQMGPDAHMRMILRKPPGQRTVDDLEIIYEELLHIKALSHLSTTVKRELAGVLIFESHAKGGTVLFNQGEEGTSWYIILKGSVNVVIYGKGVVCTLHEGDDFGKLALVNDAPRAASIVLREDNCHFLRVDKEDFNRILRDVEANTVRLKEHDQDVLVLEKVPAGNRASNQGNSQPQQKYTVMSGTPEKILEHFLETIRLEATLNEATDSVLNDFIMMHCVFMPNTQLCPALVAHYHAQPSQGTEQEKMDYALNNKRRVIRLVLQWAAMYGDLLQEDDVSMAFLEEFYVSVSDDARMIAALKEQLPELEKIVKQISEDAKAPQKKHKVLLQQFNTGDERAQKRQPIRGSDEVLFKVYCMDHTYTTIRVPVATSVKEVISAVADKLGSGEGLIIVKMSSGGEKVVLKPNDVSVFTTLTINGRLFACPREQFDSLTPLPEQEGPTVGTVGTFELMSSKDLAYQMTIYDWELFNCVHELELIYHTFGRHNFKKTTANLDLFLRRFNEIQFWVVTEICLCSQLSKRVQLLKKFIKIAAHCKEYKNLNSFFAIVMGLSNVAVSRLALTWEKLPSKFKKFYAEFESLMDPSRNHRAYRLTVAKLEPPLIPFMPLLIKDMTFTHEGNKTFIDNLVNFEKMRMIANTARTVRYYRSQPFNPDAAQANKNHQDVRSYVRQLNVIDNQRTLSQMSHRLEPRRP
#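 Compounds were titrated in qHTS against a Rap1B-BODIPY-GDP (250 nM) complex with EPAC2 (100 nM) and GDP (50 uM). BODIPY-GDP release tracked at 480/540 nm over 30 min at room temperature, normalized to 6.5 mM cAMP.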
# USP1 inh = blocks the human USP1/UAF1 deubiquitinase complex; O94782; recombinant USP1/UAF1, Ub-Rhodamine cleavage fluorescence; Potency, µM (top dose mostly 57.1 µM), hits mostly inhibitors; actives 0.23% (n = 390,000); AID 743255; note: nearly all actives have a fitted effect of over 60% in size
#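 High-throughput fluorogenic screen: 1nM USP1/UAF1 complex, Ub-Rho substrate 150nM final, 50mM HEPES pH 7.8 with 0.5mM EDTA, 0.1 mg/ml BSA, 1mM TCEP and 0.01% Tween-20.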
# EPAC2 antagonist = EPAC2 (human) antagonism | EPAC2 GEF exchange of Rap1B-BODIPY-GDP, fluorescence | Potency, µM (highest dose often 114 µM), most hits filed as inhibitors | actives 0.18% (n = 360,000) | Q8WZA2; note: nearly all actives have a fitted effect of over 45% in size
# EPAC1 antag = EPAC1 (human) antagonism. Potency, µM (titrated, usually from 115 µM), hits mostly inhibitors. EPAC1 GEF assay, Rap1b-BODIPY-GDP exchange fluorescence. O95398. actives 0.14% (n = 360,000); note: nearly all actives have a fitted effect of over 50% in size
# EPAC1 agonist = agonists of human EPAC1. O95398. EPAC1 agonist qHTS, biochemical assay; response scale: 100% = response to 6.5 mM cAMP. actives 0.073% (n = 360,000). Potency, µM (series often up to 154 µM), most hits filed as activators; note: nearly all actives have a fitted effect of over 60% in size
#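 Read-out is the fluorescence drop as BODIPY-GDP leaves Rap1B (480 nm excitation, 540 nm emission), recorded every 5 minutes over 30 minutes. Reactions held 100 nM EPAC1, 250 nM Rap1B–BODIPY-GDP and 50 uM GDP, with 6.5 mM cAMP setting full activation.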
# Numbers stand for hits; – = inactive; ? = inconclusive; · = not tested or not shown. Shown are actives, neighbours in structure and some others; about 0.45% of the full set was active somewhere. Calls come from the whole dose curve; as a rule, active = well fitted curve in the direction sought with a large enough effect; inconclusive = small, poorly fitted or top-dose-only effect, or another doubt; inactive = no such curve, though single readings can be large; an effect the other way counts as inactive or inconclusive.
SMILES,EPAC2 agonist,USP1 inh,EPAC2 antagonist,EPAC1 antag,EPAC1 agonist
CCOc1ccc(NC(=O)CN2C(=O)C(c3ccccc3)=NC23CCC(C)CC3)cc1 (configuration not stated),·,–,·,·,·
CC(=O)Nc1nonc1NC(C)=O,–,–,–,–,–
O=C(c1ccco1)N(CCC(c1ccccc1)c1ccco1)Cc1ccccc1 (configuration not stated),–,–,?,89µM,–
C[n+]1ccc(/C=C/c2c[nH]c3ccc(F)cc23)cc1,?,28.2µM,–,–,–
CCn1c(CN2CCCCC2)nc2cc(NC(=O)c3cccc([N+](=O)[O-])c3)ccc21,·,–,·,·,·
CCCc1[nH]c2ccc(C#N)cc2c1CCC,–,–,28µM,–,–
Cc1cc(C)c(S(=O)(=O)/N=C2/C=C(Sc3ncn[nH]3)C(=O)c3ccccc32)cc1C,–,1.3µM,?,45µM,–
O=C(Nc1ccc2nc(-c3ccc4nc[nH]c4c3)[nH]c2c1)c1cccs1,?,?,50µM,–,–
COc1ccc(Cn2c(SCc3ccc(C(=O)NC(C)C)cc3)nc3cccnc32)cc1,·,–,·,·,·
CCOC(=O)NNc1ccc2nonc2c1[N+](=O)[O-],–,25.1µM,?,?,–
O=C1CS(=O)(=O)N(Cc2cccc(F)c2)c2ccc(Br)cc21,–,?,–,?,–
Cc1nn(-c2ccccc2)c(Cl)c1/C=C1\SC(=S)N(CCCCCC(=O)O)C1=O,–,?,40µM,–,–
COCCn1c(N)c(C(=O)NCC2CCCO2)c2nc3ccccc3nc21 (configuration not stated),–,25µM,–,?,–
Cc1ccc(C)c(S(=O)(=O)/N=C2\C=C(NS(=O)(=O)c3ccccc3)C(=O)c3ccccc32)c1,–,16µM,?,–,–
O=Cc1ccc(-c2cccs2)s1,–,–,–,–,–
CCN1C(=O)N(S(=O)(=O)c2ccc(C)cc2)[C@@H](c2ccccc2)C(C(=O)OC)=C1C,–,?,–,–,–
COc1ccc(-n2nc(C(=O)N3CCC(C)CC3)c3c4ccccc4n(C)c3c2=O)cc1Cl,·,–,·,·,·
CCOc1ccc(CNC(=O)c2cc3c(=O)n(Cc4cccs4)ccc3nc2C)cc1,·,–,·,·,·
COc1ccc(OC)c(NC(=O)C(C)Oc2ccc(Br)cc2)c1 (configuration not stated),–,–,13µM,–,–
O=C(O)c1ccc(-c2ccc(/C=c3/sc4nc5ccccc5n4c3=O)o2)cc1Cl,–,28µM,–,–,–
NS(=O)(=O)c1ccc2c(c1)C1C=CCC1C(C1CC=CCC1)N2 (configuration not stated),–,–,–,71µM,–
CN(C)c1ccc(C=c2c3ccccc3n3c2c2ccccc2[n+]3C)cc1,?,?,44.7µM,50.1µM,–
COc1ccccc1C(C(=O)c1ccccc1)c1ccc(O)cc1 (configuration not stated),–,·,56µM,–,–
Nc1ncnc2c1nc(Br)n2[C@@H]1O[C@@H]2COP(=O)(O)O[C@H]2[C@H]1O,?,–,2.5µM,1.3µM,11µM
O=C(c1ccccc1)c1ccc2ccccc2c1,–,–,?,–,–
SMILES,EPAC2 agonist,USP1 inh,EPAC2 antagonist,EPAC1 antag,EPAC1 agonist
CCc1cccc(NC(=O)c2nnn(Cc3ccc(SC)cc3)c2N)c1,·,–,·,·,·
CCc1ccc(NC(=O)c2ccc(F)c(S(=O)(=O)N3CCN(c4cc(C)ccc4C)CC3)c2)cc1,·,–,·,·,·
COc1cccc(C(=O)Nc2cccc(-c3nc4ncccn4c3C)c2)c1,·,–,·,·,·
CCCC(=O)OCCNc1cc(SCc2ccco2)c2nonc2c1[N+](=O)[O-],–,–,–,39.8µM,–
O=C(Cn1nc(C(F)(F)F)c2c1CCCC2)Nc1ccc(F)c(Cl)c1,·,–,·,·,·
CCN1CCc2c(sc(NC(=O)Nc3ccc(Cl)c(Cl)c3)c2C(N)=O)C1,100µM,?,?,?,100µM
Cn1c(=O)c2c(nc(NCc3ccccc3)n2Cc2ccc(Cl)c(Cl)c2)n(C)c1=O,·,–,·,·,·
CCN(CC)C(=O)CSc1nnc(-c2cccs2)n1Cc1ccco1,10µM,–,–,–,–
CCCCN(C)CCCNC(=O)Cn1ncc2c3ccccc3n(Cc3ccccc3F)c2c1=O,·,–,·,·,·
CCCCCCc1cc2cc(C(=O)OCC)c(=O)oc2cc1O,–,–,–,–,–
CC(CNC(=O)C1CCN(C(=O)N2CCOc3ccc(Cl)cc32)CC1)c1ccccc1 (configuration not stated),·,–,·,·,·
NC(=O)c1c(NC(=O)c2ccccc2)sc2c1CCN(Cc1ccccc1)C2,89µM,8.9µM,–,–,–
O=C(N/N=C\c1c(O)ccc2ccccc12)c1cncc(Br)c1,?,31.6µM,–,–,?
COc1ccc(N2C(=O)[C@H]3[C@@H](C2=O)C2c4ccccc4C=NN2[C@H]3C(=O)C(C)(C)C)cc1 (some centres not stated),–,–,–,–,–
COc1ccc(Nc2nnc(-c3ccc(C)c(S(=O)(=O)N4CCOCC4)c3)c3ccccc23)cc1,·,–,·,·,·
COc1ccc(C(=O)Nc2cccc(NC(=O)c3cccs3)c2)cc1OC,–,–,–,–,–
CCc1cccc(NC(=O)c2sc3nc[nH]c(=O)c3c2C)c1,·,–,·,·,·
Cc1ccc(S(=O)(=O)N2[C@@H](c3cccc(Cl)c3)C(C(=O)O)=CC[C@H]2c2ccc(C(C)C)cc2)cc1,–,?,–,56.2µM,–
Cc1cccc(C(=O)N=c2c(C#N)cc3c(=O)n4cccc(C)c4nc3n2Cc2ccco2)c1,–,?,–,50.1µM,–
Cc1ccc(C)c2sc(N3CCN(C(=O)c4ccco4)CC3)nc12,·,–,·,·,·
O=C(O)C(c1ccccc1)N1C(=O)/C(=C/c2cccs2)SC1=S (configuration not stated),–,–,56.2µM,–,–
c1ccc(NN(Cc2cnccn2)c2ccccc2)cc1,–,–,?,–,–
COc1ccc(CNc2nc3ccccc3n2C)c(OC)c1,–,–,–,–,–
COc1ccc(N=Nc2nc3cc(Br)c(Br)cc3n2C)c(OC)c1,–,–,–,–,112µM
Cc1coc2c1C(=O)C(=O)c1c-2ccc2c(C)cccc12,–,28µM,–,79µM,–
Cc1cc(NS(=O)(=O)c2ccc(Nc3nc(-c4sc(N)nc4C)cs3)cc2)no1,–,–,32µM,?,–
